{"source": "PubChem BioAssay (Tox21)", "note": "Records with an inconclusive call do not appear. Calls of active or inactive are those of the source. Calls come from the whole dose curve. % is set by controls: 0 for no effect and ±100 for the full control effect.", "data": [{"target": "Beta-2 adrenergic receptor (Homo sapiens) (UniProt P07550)", "sequence (P07550 whole entry, looked up)": "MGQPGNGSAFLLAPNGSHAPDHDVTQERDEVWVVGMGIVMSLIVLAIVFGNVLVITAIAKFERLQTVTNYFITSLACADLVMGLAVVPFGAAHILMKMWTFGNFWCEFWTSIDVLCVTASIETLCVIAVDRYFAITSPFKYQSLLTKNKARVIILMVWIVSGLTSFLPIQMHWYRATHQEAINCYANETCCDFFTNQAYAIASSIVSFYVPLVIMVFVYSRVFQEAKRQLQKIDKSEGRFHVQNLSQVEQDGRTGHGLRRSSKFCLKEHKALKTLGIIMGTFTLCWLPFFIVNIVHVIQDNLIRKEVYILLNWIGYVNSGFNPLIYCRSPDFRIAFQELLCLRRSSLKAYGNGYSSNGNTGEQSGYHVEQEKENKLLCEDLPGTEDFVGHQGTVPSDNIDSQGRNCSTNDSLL", "assay": "Adrenergic beta2 receptor (ADRB2) small molecule agonists, cell-based qHTS assay (AID 1963593);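 note: CHO cells stably overexpressing human ADRB2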", "conditions": "CHO-ADRB2 cells, cAMP HTRF, 30 min; series mostly up to 42.5 µM; activation: at the top concentration", "method_in_brief": "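CHO cells stably over-expressing ADRB2 were plated overnight at 37C, then dosed with compounds plus a stimulation mix containing 100uM IBMX and 25uM Ro-20-1724 for 0.5hr at room temperature. cAMP was measured by HTRF competition, 1hr.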", "values": [{"smiles": "O=C(O)c1cc(C(=O)O)c(C(=O)O)cc1C(=O)O", "activation": "-7.52% [at 92.4 µM] (inactive)"}, {"smiles": "O=C(NS(=O)(=O)/C=C/c1ccccc1)c1ccc(F)cc1Cl", "activation": "-34.4% [at 92.4 µM] (inactive)"}, {"smiles": "CC(C)NCCCC1(C(N)=O)c2ccccc2-c2ccccc21", "activation": "17.1% (inactive)"}, {"smiles": "CCCCCc1ccc(N)cc1", "activation": "3.54% [at 92.4 µM] (inactive)"}, {"smiles": "CC/C=C\\CCOC(=O)c1ccccc1O", "activation": "11.7% [at 92.4 µM] (inactive)"}, {"smiles": "CCCCCCCCCCCCCCNCCO", "activation": "-2.37% (inactive)"}, {"smiles": "C=CC(=O)OCCOCCOC(=O)C=C", "activation": "2.79% [at 92.4 µM] (inactive)"}, {"smiles": "C[C@H]1O[C@H](O[C@H]2[C@H](O)[C@@H](O)[C@@H](O[C@H]3[C@H](O)[C@@H](O)[C@H](O)O[C@@H]3CO)O[C@@H]2CO)[C@H](O)[C@@H](O)[C@@H]1N[C@H]1C=C(CO)[C@@H](O)[C@H](O)[C@H]1O", "activation": "-12.1% (inactive)"}, {"smiles": "CCCCCCCCCCCCCCBr", "activation": "3.01% [at 92.4 µM] (inactive)"}, {"smiles": "O=C(O)CCCC[P+](c1ccccc1)(c1ccccc1)c1ccccc1", "activation": "13.9% (inactive)"}, {"smiles": "CCCCCCCCSCc1cc(C)c(O)c(CSCCCCCCCC)c1", "activation": "18.2% [at 92.4 µM] (inactive)"}, {"smiles": "Nc1ccc(S(=O)(=O)Nc2ccnn2-c2ccccc2)cc1", "activation": "17.1% [at 19 µM] (inactive)"}, {"smiles": "C/C=C\\C/C=C/CCCCCCCCOC(C)=O", "activation": "29.6% [at 92.4 µM] (inactive)"}, {"smiles": "CCN1CCCC1CNC(=O)c1cc(S(=O)(=O)CC)c(N)cc1OC", "note": "(centres undefined)", "activation": "4.8% (inactive)"}]}]}
